Data taken from the supplement of paper PMC6992640.

System: HCI01 (cells of a triple-negative basal-like breast cancer xenograft)
Test: cell viability of combination (% of vehicle); higher = less cytotoxic
Conditions: 1 µM; 72 h; partner dose: 10 nM
Experimental: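 PDX cells were treated for 72 h with each drug at 1 µM plus carfilzomib (10 nM; 100 nM for WHIM2). Luciferase viability is expressed as percent of vehicle.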

**Q.** For `CC(C)(C)NC(=O)C1CC2CCCCC2CN1CC(O)C(Cc1ccccc1)NC(=O)C(CC(N)=O)NC(=O)c1ccc2ccccc2n1.CS(=O)(=O)O` (centres undefined) [Saquinavir mesylate] + CC(C)C[C@H](NC(=O)[C@H](CCc1ccccc1)NC(=O)CN1CCOCC1)C(=O)N[C@@H](Cc1ccccc1)C(=O)N[C@@H](CC(C)C)C(=O)[C@@]1(C)CO1 [Carfilzomib], which “cell viability of combination” value is on record?
**A.** 79.5

**Q.** With `O=C(c1ccc(F)c(F)c1Nc1ccc(I)cc1F)N1CC(O)(C2CCCCN2)C1` (centres undefined) [Cobimetinib] + CC(C)C[C@H](NC(=O)[C@H](CCc1ccccc1)NC(=O)CN1CCOCC1)C(=O)N[C@@H](Cc1ccccc1)C(=O)N[C@@H](CC(C)C)C(=O)[C@@]1(C)CO1 [Carfilzomib] as the molecule, how does the “cell viability of combination” value read?
**A.** 65.6

**Q.** Which “cell viability of combination” value does the source give for `CNC(=O)c1cc(Oc2ccc(NC(=O)Nc3ccc(Cl)c(C(F)(F)F)c3)c(F)c2)ccn1` [Regorafenib] + CC(C)C[C@H](NC(=O)[C@H](CCc1ccccc1)NC(=O)CN1CCOCC1)C(=O)N[C@@H](Cc1ccccc1)C(=O)N[C@@H](CC(C)C)C(=O)[C@@]1(C)CO1 [Carfilzomib] here?
**A.** 74.6

**Q.** How did the “cell viability of combination” value turn out when `O=C1C=CC=CC1=C1NC(=C2C=CC=CC2=O)N(c2ccc(C(=O)O)cc2)N1` [Deferasirox] + CC(C)C[C@H](NC(=O)[C@H](CCc1ccccc1)NC(=O)CN1CCOCC1)C(=O)N[C@@H](Cc1ccccc1)C(=O)N[C@@H](CC(C)C)C(=O)[C@@]1(C)CO1 [Carfilzomib] was run?
**A.** 67.8
